Here are results for 39 compounds from PubChem BioAssay (NCI).

The structures appear in SMILES notation. This is part of a sample that, as a whole, favours compounds with a hit. Of some 83,000 tested, about 20% had one in any assay.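 Percent growth is the endpoint: 0 to 100 indicates growth inhibition (40 means 60% inhibition), 0 means no net growth, and negative values indicate cell death.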 Unmarked numbers belong to inactive results. Activity calls are given as the source filed them. How the source made its calls: active means growth percent below 10; inactive means the rest.

The test system of one test is PC-3 prostate. Nature of the test: NCI-60 one-dose screen, 48 h (100 = growth as untreated, 0 = no growth, -100 = all killed). As to conditions: 10 µM unless noted.
For `O=C1c2cc3c(cc2-c2c1c1ccc(F)cc1c(=O)n2C[C@H](O)[C@H](O)[C@H](O)CO)OCO3`, the growth was 6.99% (active).
On the same count and under the same terms, in the case of `O=C(CCl)Oc1ccc(-c2ccccc2)c(Br)c1` it was 97.2%; in that of `CCCCCCN(CCCCCC)C(=N)c1ccnc2ccccc12`, 58.3%.
The same measure, in the same setting: the same measure for `Cc1cc(N2CCCCCC2)nc(NC2CCCC(Nc3ccnc4cc(Cl)ccc34)C2)n1` (stereo not drawn): -88.1% (active).

The subject of a further test is UACC-62 melanoma. The test is described as above. As to conditions: 10 µM unless noted.
On to `Cn1ccnc1C(=O)/C=C/c1ccc(CC(=O)Nc2ccccc2)cc1`, for which the growth is 26.7%.
Take `Cc1ccc2oc(=O)cc(C3c4ccc([nH]4)C(c4cc(=O)oc5ccc(C)cc45)c4ccc([nH]4)C(c4cc(=O)oc5ccc(C)cc45)c4ccc([nH]4)C(c4cc(=O)oc5ccc(C)cc45)c4ccc3[nH]4)c2c1` (stereo not drawn): the growth is -57% (active).
For `CC(C)(C)CC(C)(C)c1ccc(OCCOCC[N+](C)(C)Cc2ccccc2)cc1`, the growth was -98.5% (active).
With `CN1CCN(CCCOc2cccc3nc(Nc4cc(Cl)cc(Cl)c4)ccc23)CC1`, the growth was -57.7% (active).
Same read-out and setting: the same measure for `CC(C)C[C@@H](NC(=O)[C@@H](Cc1ccccc1)NC(=O)c1cnccn1)B1Oc2ccc(C[C@H](NC(=O)[C@H](Cc3ccc4c(c3)OB([C@@H](CC(C)C)NC(=O)[C@@H](Cc3ccccc3)NC(=O)c3cnccn3)O4)NC(=O)[C@@H](N)CC3CCC4OB([C@@H](CC(C)C)NC(=O)[C@@H](CC5CCCCC5)NC(=O)C5CNCCN5)OC4C3)C(=O)NCCCC[C@@H]3NC(=O)[C@@H](Cc4ccccc4)NC(=O)[C@H](CC(=O)O)NC(=O)CNC(=O)[C@H](CCCNC(=N)N)NC3=O)cc2O1` (stereo partly drawn): -73.8% (active); for `CCN(CC)c1ccc(/C=N\NC(=O)/C=C/C=C/c2ccc3c(c2)OCO3)c(O)c1`: 29.1%.
On the same count and under the same terms, the same measure for `O=S(=O)(Nc1ccc(NS(=O)(=O)c2ccccc2)c(Cl)c1)c1ccccc1`: 88.8%; for `COc1ccc(/C=C/c2nc3ccccc3nc2/C=C/c2ccc(OC)cc2)cc1`: 90%; for `COc1ccc(/C=C/C(=O)c2cc(O)ccc2O)cc1`: 102%.
The same measure, in the same setting: in the case of `O=CNc1ccc2c(c1)Cc1cccc(NC=O)c1-2` it was 72.1%; in that of `FC(F)(F)c1[nH]ncc1-c1nc2ccc3n[nH]c(C#Cc4cccnc4)c3c2c2c1CCCC2`, 26.8%; in that of `CCOc1cc2ncc(C#N)c(Nc3ccc(OCc4cccc(F)c4)c(Cl)c3)c2cc1NC(=O)CCCCC1CCSS1` (stereo not drawn), 89%.
For the compound `O=C(COc1ccc(-c2nc3cc(Cl)c(Cl)cc3[nH]2)cc1)N=Nc1c(O)[nH]c2ccccc12`, the growth is 1.75% (active).
Still for that read-out and setting: in the case of `Nc1n[nH]c2cc(F)c([C@@H]3Nc4ccc5[nH]ncc5c4[C@H]4C5CCC(C5)[C@@H]34)cc12` (stereo partly drawn) it was 31.5%.
As for `C#CC(F)(F)[C@]1(O)CC[C@H]2[C@@H]3CCC4=CC(=O)CCC4=C3[C@@H](c3ccc(C(C)=O)cc3)C[C@@]21C`, the growth was 80.2%.
`CCCOc1cc2ccccc2cc1C(=O)Nc1nc(N)c2c(ccc3nccc32)[nH]1`: the growth was -81% (active).
Regarding `CCc1nc(N)nc(N)c1C#CC(C)c1cc(-c2ccnc(C)c2)c2oc(C)nc2c1` (stereo not drawn), the growth is -12.3% (active).
On to `Clc1ccc2c(NCCCCNc3nc(N4CCCCC4)nc4ccccc34)ccnc2c1`, for which the growth was -86.9% (active).
With `O=c1ccccc(-c2ccc(-c3ccco3)cc2)c1O`, the growth was -42.3% (active).
Still for that read-out and setting: in the case of `CCOC(=O)c1c(C)oc2ncnc(N3CCN(C(=S)Nc4ccccc4)CC3)c12` it was 87.2%; in that of `CCN1CCN(c2nc(NCCNc3ccnc4cc(Cl)ccc34)c3ccccc3n2)CC1`, -87.9% (active).
On to `COc1ccc(-c2n[nH]nc2-c2csc3ccccc23)cc1OC`, for which the growth was 27.7%.
As to `COc1ccc(O)c(N=Nc2nccs2)c1`, the growth was 89.8%.
With `O=C(Oc1cccnc1)c1ccsc1Nc1ccnc(C(F)(F)F)c1`, the growth is 91.5%.
Turning to `Oc1ccccc1-c1nnc(CNc2ccc(Cl)cc2)o1`, the growth is 8.19% (active).
Consider `NC1=C(Cl)C(=O)c2ccc(S(N)(=O)=O)cc2C1=O`, for which the growth is -88% (active).
Regarding `CCOc1cc2ncc(C#N)c(Nc3ccc(F)c(Cl)c3)c2cc1NC(=O)CC1CCSS1` (stereo not drawn), the growth was -66% (active).
For `Clc1ccc2c(NCCCCNc3nc(N4CCOCC4)nc4ccccc34)ccnc2c1`, the growth was 99.1%.
Still for that read-out and setting: the same measure for `Cc1ccc(-c2onc3c(=O)[nH]nc(-c4ccccc4)c23)cc1`: 44.8%; for `CN(Cc1cc(Cl)cc(Cl)c1O)Cc1cc(Cl)cc(Cl)c1O`: 64.8%; for `CCN1CCN(c2nc(NCCCNc3ccnc4cc(Cl)ccc34)c3ccccc3n2)CC1`: -75.6% (active).
For `CSc1ccc(-c2ccccc(=O)c2O)cc1`, the growth was -23% (active).
Still for that read-out and setting: the same measure for `Clc1ccc2c(NCCCNc3nc(-n4ccnc4)nc4ccccc34)ccnc2c1`: 94.3%; for `CC1CCNC(C)C1` (stereo not drawn): 102%.
Consider `COc1ccc(NC(=O)c2ccc(/C=C/C(=O)c3ncc[nH]3)cc2)cc1`, for which the growth was 78.2%.
On the same count and under the same terms, the same measure for `O=C1c2cc3c(cc2-c2c1c1ccc(F)cc1c(=O)n2C[C@H](O)[C@H](O)[C@H](O)CO)OCO3`: -70.4% (active); for `O=C(CCl)Oc1ccc(-c2ccccc2)c(Br)c1`: 99.6%; for `CCCCCCN(CCCCCC)C(=N)c1ccnc2ccccc12`: 81.3%.
On to `Cc1cc(N2CCCCCC2)nc(NC2CCCC(Nc3ccnc4cc(Cl)ccc34)C2)n1` (stereo not drawn), for which the growth was -84.3% (active).
